Assay [1] is described as follows: compounds binding Alexa647 anti-His antibody – biochemical, small-molecule microarray, 635 nm fluorescence, artefact control for SMM control protein annotation, primary screen (AID 1128).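 Note: score merges feature fluorescence with signal-to-noise for each printed compound spot.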 The following applies: higher = more signal.
The test system of assay [2] is Human papillomavirus type 1a E7 protein (residues 1-88). The experiment in a line: HPV1a E7 small-molecule binders, primary screen, biochemical, small-molecule microarray, residues 1-88, 635 nm (AID 1129). Conditions: small-molecule microarray binding, fluorescence 635 nm; higher = more signal.
For assay [3], the target named is Focal adhesion kinase 1 (Homo sapiens) (UniProt Q05397). The experiment in a line: PTK2 protein binding on printed compound slides – biochemical, small-molecule microarray, 635/667 nm fluorescence, BSA, DTT, primary screen (AID 1130).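 Note: composite of spot emission at 667 nm and signal to noise over triplicate slides.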 The following applies: 635 nm fluorescence, higher = more signal.
Assay [4] has as its system Fibrinogen (Alexa647-labelled). The assay can be described thus: Alexa647-fibrinogen binding to printed small molecules – biochemical, small-molecule microarray, 635/667 nm fluorescence, artefact control for SMM control-protein annotation, profiling panel (AID 1131).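 Note: z-score merges 667 nm fluorescence with per-spot signal-to-noise over triplicate slides.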 The following applies: fibrinogen-A647 binding fluorescence, higher = more signal.
Assay [5] deals with Follistatin (Homo sapiens) (UniProt P19883). The experiment in a line: FST protein binding to printed compounds – biochemical, small-molecule microarray, 635/667 nm fluorescence, primary screen (AID 1132). Conditions: 635 nm fluorescence, higher = more signal.
Assay [6] concerns the target Fibroblast growth factor 2 (Homo sapiens) (UniProt P09038). The assay can be described thus: basic fibroblast growth factor binding to printed compounds – biochemical, small-molecule microarray, 635/667 nm fluorescence, primary screen (AID 1133). Conditions: FGF2, fluorescence 635/667, higher = more signal.
Assay [7] is described as follows: JC-1 mitochondrial potential readout, lung cancer cells – cell-based, A549, JC-1 fluorescence, basal, 24 h, 100 nL, profiling panel (AID 1138).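 Note: A549 lung adenocarcinoma cells under basal conditions with no added stimulus; test concentration not given here.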 Conditions: higher = more signal.
The subject of a further assay is Lefty1. The experiment in a line: Lefty1 protein binding to printed compounds – biochemical, small-molecule microarray, 635/667 nm fluorescence, primary screen (AID 1139). Conditions: fluorescence 635/667, higher = more signal.
For assay [8], the system named is wheat germ agglutinin (Triticum aestivum), Alexa647-labelled. The experiment in a line: Alexa647-WGA lectin binding to printed small molecules – biochemical, small-molecule microarray, 635/667 nm fluorescence, artefact control for SMM control-protein annotation, profiling panel (AID 1140).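 Note: score merges 667 nm feature emission with signal to noise over triplicate slides.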 Conditions: WGA-A647 binding, 635 nm fluorescence, higher = more signal.
The target in assay [9] is Luciferin 4-monooxygenase (Photinus pyralis) (UniProt P08659). The experiment in a line: inhibition of purified Photinus pyralis luciferase – biochemical, luminescence, purified enzyme, 2006 set, primary screen (AID 1141).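 Note: cell-free assay with purified firefly luciferase at 100 ng per well in PBS; test concentration not given here.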 The following applies: purified firefly luciferase, SteadyGlo luminescence, 30 min; higher = more signal, called active from +8 up or from −8 down.
Assay [10] has as its system Wnt5a (protein binding on small-molecule microarray). The experiment in a line: small molecules binding Wnt5a protein – biophysical, small-molecule microarray, 635/667 nm fluorescence, primary screen (AID 1142).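 Note: fluorescence read at 667 nm with signal to noise per printed feature.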 Conditions: 635 nm fluorescence, higher = more signal.
Assay [11] is described as follows: ATP-based viability of Huh7 replicon cells – cell-based, CellTiter-Glo luminescence, basal, 48 h, cytotoxicity control for HCV replication inhibitor project, primary screen (AID 1143).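 Note: Huh7 hepatoma cells carrying a hepatitis C replication reporter with no stimulus; test concentration not given here.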 Conditions: higher = more signal, called active from +8 up or from −8 down. On the technique in general: A replicon is a self-replicating genome or part of one, used to study replication in cells.

A short description of assay [12]: Pseudomonas biofilm growth suppression – PAO1 strain, BacTiter-Glo luminescence, LB-PBS, primary screen (AID 1144). Conditions: P. aeruginosa PAO1 biofilm, 12 h, higher = more signal.
Assay [13] is described as follows: basal CRE-LacZ reporter activity in PC12 – cell-based, unstimulated, primary screen (AID 1145). The following applies: no forskolin, luminescence, 4.5 h, higher = more signal, called active from +8 up or from −8 down.
Assay [14] in a line: forskolin-driven CRE-LacZ activity in PC12 – cell-based, CRE-LacZ reporter, forskolin-stimulated, primary screen (AID 1146).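 Note: PC12 cells with 6xCRE LacZ reporter stimulated by forskolin 10 µM; beta-galactosidase reporter signal reflecting CREB driven transcription.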 The following applies: luminescence, 4.5 h, higher = more signal, called active from +8 up or from −8 down.
Assay [15] deals with Streptavidin (Streptomyces avidinii) (UniProt P22629). The assay can be described thus: compounds binding control protein streptavidin – biophysical, small-molecule microarray, 635/667 nm fluorescence, artefact control for SMM compound annotation, primary screen (AID 1147).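 Note: signal reflects streptavidin binding to arrayed compounds as a control protein.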 Conditions: higher = more signal.
Assay [16] can be described thus: probe aInhba binding on compound microarray – biochemical, small-molecule microarray, 635/667 nm fluorescence, primary screen (AID 1148).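 Note: score merges 667nm spot fluorescence with signal-to-noise for antibody binding to printed compounds.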 Conditions: higher = more signal.
For assay [17], the target named is Torsin-1A (Homo sapiens) (UniProt O14656). The experiment in a line: TOR1A wild-type binding on microarray – cell lysate, small-molecule microarray, lysate, 635/667 nm, primary screen (AID 1149). The following applies: COS7 hTOR1A-WT lysate, 635 nm fluorescence, higher = more signal.
For assay [18] the target is unchanged. The assay can be described thus: torsin A mutant lysate binding on microarrays – cell lysate, small-molecule microarray, COS7 lysate, 635/667 nm fluorescence, primary screen (AID 1150).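 Note: score pools 667 nm emission and signal to noise measuring lysate protein binding.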 Conditions: COS7 hTOR1A mutant lysate, 635 nm fluorescence, higher = more signal.
For assay [19], the system named is Sonic hedgehog protein (Shh). The assay can be described thus: Sonic hedgehog microarray binding compounds – biochemical, small-molecule microarray, 635/667 nm fluorescence, primary screen (AID 1151).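 Note: Shh protein binding to compounds spotted on small-molecule microarray slides; score combines spot fluorescence intensity with signal-to-noise across triplicate slides.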 Conditions: 635 nm fluorescence, higher = more signal.

The source made the active and inactive calls. Unless noted, the rule behind the calls is not given here.

Chain of Streptavidin (Streptomyces avidinii) (P22629 whole entry, looked up): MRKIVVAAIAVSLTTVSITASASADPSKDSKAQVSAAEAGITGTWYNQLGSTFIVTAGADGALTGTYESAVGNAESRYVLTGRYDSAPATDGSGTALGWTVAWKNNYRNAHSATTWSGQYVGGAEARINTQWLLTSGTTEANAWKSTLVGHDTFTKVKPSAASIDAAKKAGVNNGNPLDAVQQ
Chain of Follistatin (Homo sapiens) (P19883 whole entry, looked up): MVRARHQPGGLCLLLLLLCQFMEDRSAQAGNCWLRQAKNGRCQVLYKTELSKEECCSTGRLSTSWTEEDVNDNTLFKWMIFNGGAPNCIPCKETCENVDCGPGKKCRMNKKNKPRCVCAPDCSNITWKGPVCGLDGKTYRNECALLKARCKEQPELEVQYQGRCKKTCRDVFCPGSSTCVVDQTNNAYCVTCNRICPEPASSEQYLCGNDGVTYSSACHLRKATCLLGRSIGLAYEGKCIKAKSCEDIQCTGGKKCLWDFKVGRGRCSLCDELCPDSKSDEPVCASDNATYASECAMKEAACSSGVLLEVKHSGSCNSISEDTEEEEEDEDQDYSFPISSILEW
Chain of Torsin-1A (Homo sapiens) (O14656 whole entry, looked up): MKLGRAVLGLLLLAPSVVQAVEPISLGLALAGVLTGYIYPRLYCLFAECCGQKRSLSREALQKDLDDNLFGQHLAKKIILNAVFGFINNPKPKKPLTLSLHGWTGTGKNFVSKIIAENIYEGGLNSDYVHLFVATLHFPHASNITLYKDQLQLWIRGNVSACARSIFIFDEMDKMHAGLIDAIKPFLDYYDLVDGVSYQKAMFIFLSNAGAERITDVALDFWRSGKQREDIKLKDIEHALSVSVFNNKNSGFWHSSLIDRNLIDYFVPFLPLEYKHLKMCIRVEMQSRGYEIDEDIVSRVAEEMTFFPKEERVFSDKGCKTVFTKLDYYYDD
Chain of Focal adhesion kinase 1 (Homo sapiens) (Q05397 whole entry, looked up): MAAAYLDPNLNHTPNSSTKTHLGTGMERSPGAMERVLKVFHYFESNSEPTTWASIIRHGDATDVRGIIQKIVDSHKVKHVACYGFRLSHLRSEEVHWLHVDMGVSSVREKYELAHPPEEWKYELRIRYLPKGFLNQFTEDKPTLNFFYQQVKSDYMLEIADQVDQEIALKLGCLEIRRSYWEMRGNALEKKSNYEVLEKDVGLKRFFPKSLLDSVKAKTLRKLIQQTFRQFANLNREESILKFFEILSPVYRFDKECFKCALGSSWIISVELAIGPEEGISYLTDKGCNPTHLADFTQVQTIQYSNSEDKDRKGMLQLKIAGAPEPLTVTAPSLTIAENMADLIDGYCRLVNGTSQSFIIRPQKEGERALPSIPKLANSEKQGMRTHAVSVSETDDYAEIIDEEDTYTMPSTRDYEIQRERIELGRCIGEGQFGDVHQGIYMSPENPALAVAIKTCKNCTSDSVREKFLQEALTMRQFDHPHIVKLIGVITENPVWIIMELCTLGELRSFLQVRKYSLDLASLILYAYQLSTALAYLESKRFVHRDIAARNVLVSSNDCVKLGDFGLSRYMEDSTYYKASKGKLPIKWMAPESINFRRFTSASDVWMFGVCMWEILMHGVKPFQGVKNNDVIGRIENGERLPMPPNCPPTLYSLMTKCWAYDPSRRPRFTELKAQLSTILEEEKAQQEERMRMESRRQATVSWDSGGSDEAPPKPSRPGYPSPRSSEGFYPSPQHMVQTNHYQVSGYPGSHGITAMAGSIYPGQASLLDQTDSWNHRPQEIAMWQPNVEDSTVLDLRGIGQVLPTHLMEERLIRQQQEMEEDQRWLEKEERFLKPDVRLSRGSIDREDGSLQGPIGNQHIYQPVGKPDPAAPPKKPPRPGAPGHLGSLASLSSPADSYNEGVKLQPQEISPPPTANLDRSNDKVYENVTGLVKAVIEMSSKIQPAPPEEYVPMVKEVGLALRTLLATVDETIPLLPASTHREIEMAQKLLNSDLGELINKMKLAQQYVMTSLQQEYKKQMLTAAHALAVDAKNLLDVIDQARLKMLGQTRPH
Chain of Luciferin 4-monooxygenase (Photinus pyralis) (P08659 whole entry, looked up): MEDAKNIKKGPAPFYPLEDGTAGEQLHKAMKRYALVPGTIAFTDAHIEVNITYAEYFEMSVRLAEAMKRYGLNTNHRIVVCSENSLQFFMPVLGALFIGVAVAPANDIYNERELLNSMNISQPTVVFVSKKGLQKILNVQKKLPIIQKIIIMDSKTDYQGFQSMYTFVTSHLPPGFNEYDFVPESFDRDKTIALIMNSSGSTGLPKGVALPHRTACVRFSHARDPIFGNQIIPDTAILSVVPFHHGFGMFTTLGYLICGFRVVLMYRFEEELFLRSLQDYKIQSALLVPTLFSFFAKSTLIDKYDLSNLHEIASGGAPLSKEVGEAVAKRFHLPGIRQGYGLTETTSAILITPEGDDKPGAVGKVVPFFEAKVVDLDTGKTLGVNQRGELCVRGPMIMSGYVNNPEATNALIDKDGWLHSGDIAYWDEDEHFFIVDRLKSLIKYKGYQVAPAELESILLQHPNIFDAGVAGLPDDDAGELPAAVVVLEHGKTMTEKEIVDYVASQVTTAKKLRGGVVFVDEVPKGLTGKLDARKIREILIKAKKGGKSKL
Chain of Fibroblast growth factor 2 (Homo sapiens) (P09038 whole entry, looked up): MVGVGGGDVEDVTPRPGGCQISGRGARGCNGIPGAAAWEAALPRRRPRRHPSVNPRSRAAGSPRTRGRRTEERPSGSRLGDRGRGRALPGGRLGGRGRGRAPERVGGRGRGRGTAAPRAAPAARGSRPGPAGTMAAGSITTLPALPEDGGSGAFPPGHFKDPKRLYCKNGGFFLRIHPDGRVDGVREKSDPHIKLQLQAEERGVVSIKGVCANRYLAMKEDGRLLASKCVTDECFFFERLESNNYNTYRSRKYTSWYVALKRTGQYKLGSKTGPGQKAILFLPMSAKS

With `COC(=O)C(CC#Cc1ccc2c(c1)[C@]1(C(=O)N2)[C@H](c2ccc(O)cc2)N2[C@H](c3ccccc3)[C@H](c3ccccc3)OC(=O)[C@H]2[C@@H]1C(=O)N1CCc2cc(OC)c(OC)cc2C1)C(=O)OC`, the composite z-score is 1.54 in assay [1]; 0.953 in assay [2]; -0.0453 in [3]; 0.742 in assay [4]; 1.36 in [5]; 1.17 in assay [6]. In addition, the composite z-score is 1.54 in the assay with Lefty1; 0.384 in assay [8]; 0.294 in assay [10]; 0.455 in [15]; -0.101 in [16]; 0.966 with Torsin-1A (Homo sapiens) [17]. The composite z-score with Torsin-1A (Homo sapiens) [18] stood at 0.48; in [19], 1.31. For the same molecule, the z-score in assay [7] was -0.654; in [9], -0.0494 (inactive); in assay [11], -0.26 (inactive); in assay [12], 0.786 (inactive); in assay [13], 0.918 (inactive); in [14], 0.351 (inactive).
In the case of `COCC(=C=CC[C@@H](O)c1ccc(OCCO)cc1)C[C@@H](O)COCc1ccccc1`, the composite z-score in [1] is 1.29; in assay [2], 0.893; in assay [3], 0.106; in assay [4] it was -0.262; in [5], 1.34; in assay [6], 1.41. Moreover, the composite z-score in the assay with Lefty1 is 1.01; in [8], 0.904; in [10] it was 1.05; in assay [15], -0.223; in assay [16], 0.0345; with Torsin-1A (Homo sapiens) [17], 0.681. Moreover, the figures for the composite z-score (with Torsin-1A (Homo sapiens) [18]; in assay [19]) were 1.43 and 1.54, respectively. In addition, the z-score in [7] is 0.974; in assay [9], -1.7 (inactive); in assay [11] it was -0.959 (inactive); in assay [12], -0.498 (inactive); in assay [13], 10.3 (active); in [14], -0.487 (inactive).
For `CC(=O)NCCCC[C@@H]1NC(=O)[C@H]2C[C@@H](C(=O)NCCCCCC[N+](C)(C)C)[C@@H](c3ccc(O)cc3)N2C1=O`, the composite z-score in assay [1] was 1.54; in assay [2], 1.08; in assay [3], 0.26; in assay [4] it was -0.0238; in [5], 1.26; in assay [6], 0.862. Also, the composite z-score in the assay on Lefty1 is 1.41; in assay [8] it was 0.16; in assay [10], -0.127; in assay [15], -0.448; in assay [16], 0.0857; in the assay with Torsin-1A (Homo sapiens) [17], 1.4. For the same molecule, the composite z-score with Torsin-1A (Homo sapiens) [18] is 1.75; in [19], 2.1. Moreover, the z-score is -0.431 in [7]; 0.512 (inactive) in assay [9]; -0.385 (inactive) in [11]; -1.42 (inactive) in assay [12]; -1.35 (inactive) in assay [13]; -0.665 (inactive) in assay [14].
For the molecule `C=C(COC)C(=O)CC[C@@H](OC(=O)c1cccnc1)c1cccc(OCCO)c1`, the composite z-score in [1] was -0.007; in assay [2] it was 0.23; in [3] it was -0.437; in [4] it was -1.48; in assay [5] it was 1.29; in assay [6], 0.773. Moreover, the composite z-score with Lefty1 is 1.19; in [8], 0.981; in assay [10], 0.0666; in [15], -0.296; in [16], -0.127; with Torsin-1A (Homo sapiens) [17] it was 0.653. Besides, the values for the composite z-score (in the assay with Torsin-1A (Homo sapiens) [18]; in [19]) were 0.778 and 1.37, respectively. Also, the z-score was 0.525 in assay [7]; -2.86 (inactive) in assay [9]; -0.864 (inactive) in [11]; -0.652 (inactive) in [12]; 8.15 (active) in assay [13]; 5.43 (inactive) in [14].
Turning to `CO[C@H]1O[C@H](CO)[C@@H](OC(=O)Nc2ccc(C(F)(F)F)cc2)[C@H](OC(=O)Nc2ccccc2-c2ccccc2)[C@@H]1OC(=O)Nc1ccccc1-c1ccccc1`, the composite z-score stood at 2.01 in assay [1]; 1.1 in assay [2]; 0.799 in [3]; 0.911 in [4]; 1.3 in assay [5]; 0.697 in assay [6]. Moreover, the composite z-score in the assay on Lefty1 worked out at 1.08; in assay [8], 1.04; in assay [10], 0.229; in assay [15] it was 1.02; in assay [16], 0.228; with Torsin-1A (Homo sapiens) [17], 0.363. In addition, the values for the composite z-score (in the assay with Torsin-1A (Homo sapiens) [18]; in [19]) were 0.979 and 1.34, respectively. In addition, the z-score in assay [7] was 0.284; in assay [9] it was 0.798 (inactive); in assay [11], -4.02 (inactive); in assay [12] it was 0.821 (inactive); in [13], 0.148 (inactive); in [14] it was 0.892 (inactive).

Values taken from PubChem BioAssay.
